EPAC2 antagonist: qHTS for Antagonist of cAMP-regulated guanine nucleotide exchange factor 2 (EPAC2): primary screen; EPAC2 GEF exchange of Rap1B-BODIPY-GDP, fluorescence; Potency, µM (series often up to 114 µM), hits mostly inhibitors; 0.18% of 360,000 active; AID 720708, 2013; also: nearly all actives have a fitted effect of over 45% in size
EPAC1 antag: qHTS for Antagonist of cAMP-regulated guanine nucleotide exchange factor 3 (EPAC1): primary screen | Potency, µM (top dose mostly 115 µM), hits mostly inhibitors | Rap guanine nucleotide exchange factor 3 (Homo sapiens), O95398 | 0.14% of 360,000 active | EPAC1 GEF assay, Rap1b-BODIPY-GDP exchange fluorescence; also: nearly all actives have a fitted effect of over 50% in size
EPAC2 agonist: qHTS for Agonist of cAMP-regulated guanine nucleotide exchange factor 4 (EPAC2): primary screen. EPAC2 activation, biochemical qHTS; response scale: 100% = 6.5 mM cAMP response. Potency, µM (titrated, usually from 154 µM), most hits filed as activators. AID 720711, 2013. 0.079% of 360,000 active. Rap guanine nucleotide exchange factor 4 (Homo sapiens), Q8WZA2; also: nearly all actives have a fitted effect of over 50% in size
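Compounds were added across a concentration range to EPAC2 (100 nM), RAP1B-BODIPY-GDP (250 nM) and GDP (50 uM). After 5 min at room temperature, fluorescence was recorded at 5-min intervals for 30 min.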
ALOX12 inh: Primary qHTS assay for inhibitors of human arachidonate 12S-lipoxygenase (ALOX12): Round 2. 1.1% of 580,000 active. Potency, µM (highest dose often 108 µM), usual class: inhibitors. purified 12hLO, xylenol orange hydroperoxide absorbance. AID 1671190, 2021
Target sequence (P18054 whole entry, looked up): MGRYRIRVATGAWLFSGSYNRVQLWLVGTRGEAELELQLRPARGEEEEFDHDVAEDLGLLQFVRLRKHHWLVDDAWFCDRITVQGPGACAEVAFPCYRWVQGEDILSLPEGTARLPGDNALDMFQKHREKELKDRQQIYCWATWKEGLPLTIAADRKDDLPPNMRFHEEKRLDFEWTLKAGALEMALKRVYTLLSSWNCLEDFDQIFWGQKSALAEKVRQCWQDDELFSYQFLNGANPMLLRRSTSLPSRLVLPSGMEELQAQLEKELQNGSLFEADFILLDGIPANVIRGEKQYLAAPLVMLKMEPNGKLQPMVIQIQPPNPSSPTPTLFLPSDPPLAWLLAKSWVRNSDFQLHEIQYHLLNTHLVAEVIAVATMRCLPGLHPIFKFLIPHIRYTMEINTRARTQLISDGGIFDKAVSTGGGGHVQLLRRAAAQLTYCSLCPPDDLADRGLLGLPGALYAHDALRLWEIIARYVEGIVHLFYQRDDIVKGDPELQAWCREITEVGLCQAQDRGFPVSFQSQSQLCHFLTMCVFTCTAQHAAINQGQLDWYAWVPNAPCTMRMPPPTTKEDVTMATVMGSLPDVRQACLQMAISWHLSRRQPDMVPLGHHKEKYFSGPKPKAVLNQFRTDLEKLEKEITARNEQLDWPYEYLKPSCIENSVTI
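Purified human 12hLO (150 nM final) in 25 mM Hepes, 0.01% Triton X-100, pH 7.0 was preincubated 15 min at room temperature with compound. Then 40 uM arachidonic acid was added, 30 min. Hydroperoxide was read by Fe-XO absorbance ratio 573/405 nm.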
USP1 inh: Inhibitors of USP1/UAF1: Primary Screen | 0.23% of 390,000 active | Potency, µM (top dose mostly 57.1 µM), most hits filed as inhibitors | AID 743255, 2014 | recombinant USP1/UAF1, Ub-Rhodamine cleavage fluorescence; also: nearly all actives have a fitted effect of over 60% in size
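USP1/UAF1 complex at 1 nM was preincubated with compound for 15 min at room temperature, then Ub-Rho substrate (150nM final) was added. Fluorescence (480/540 nm) was read kinetically, 6 reads every 60 seconds.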
EPAC1 ag: qHTS for Agonist of cAMP-regulated guanine nucleotide exchange factor 3 (EPAC1): primary screen; Rap guanine nucleotide exchange factor 3 (Homo sapiens), O95398; EPAC1 agonist qHTS, biochemical assay; response scale: 100% = response to 6.5 mM cAMP; Potency, µM (top dose mostly 154 µM), hits mostly activators; 0.073% of 360,000 active; AID 720707, 2013; also: nearly all actives have a fitted effect of over 60% in size
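Nucleotide exchange assay: 100 nM EPAC1 with 250 nM Rap1B loaded with BODIPY-GDP and 50 uM GDP, room temperature. Fluorescence (480/540 nm) read every 5 min for 30 min; signal change normalized to 6.5 mM cAMP as full agonist.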
Numbers stand for hits; – = inactive; ? = inconclusive; · = no result shown. Hits are enriched below; roughly 1.3% of the tested compounds scored in any of these assays. Calls follow the shape of the dose curve; as a rule, active = well fitted curve in the direction sought with a large enough effect; inconclusive = small, poorly fitted or top-dose-only effect, or another doubt; inactive = no such curve, though single readings can be large; an effect the other way counts as inactive or inconclusive.

SMILES | EPAC2 antagonist | EPAC1 antag | EPAC2 agonist | ALOX12 inh | USP1 inh | EPAC1 ag
CCOC(=O)c1cnc(-n2nc(C)cc2C)nc1NCCc1ccccc1 | – | – | – | 45µM | ? | –
O=C(c1cccc(F)c1)N1CCC2(CC1)NC(=O)N(Cc1ccc(F)cc1)C2=O | · | · | · | – | · | ·
Cc1c(Br)c(O)c(Br)c(O)c1/C=N/n1c(-c2ccccc2)n[nH]c1=S | – | 56µM | – | · | – | –
COc1cc(/C=C2/CC/C(=C/c3ccc(O)c(OC)c3)C2=O)ccc1O | – | – | – | – | – | –
CCN(CC)CCNC(=O)c1ccc(NC(=O)c2cc(-c3ccco3)nc3ccccc23)cc1 | – | – | – | ? | – | –
CC(C)c1ccc(C2CC(c3ccc(Br)cc3)=NN2C(N)=S)cc1 (centres undefined) | – | – | – | 45µM | – | –
COc1ccc(NC(=O)C2CCCCC2)c2ccccc12 | · | · | · | – | · | ·
Cc1ccc(-c2noc([C@@H]3Cc4nc[nH]c4CN3C(=O)c3ccccc3)n2)cc1 | · | · | · | – | · | ·
CC(C)c1nc(N2CCN(C(=O)C(=O)NCCc3ccccc3)CC2)c(C#N)c2c1CCCC2 | · | · | · | – | · | ·
Fc1ccc(/C=N/Nc2ccc(Cl)c(Cl)c2)cc1 | · | · | · | 2.24µM | · | ·
COc1ccc([C@H]2CC(=O)C=C(c3cccc(Cl)c3O)C2)cc1OC | – | – | – | 22.4µM | ? | –
CN(C)c1cccc(C(=O)N2CCC3(CC2)NC(=O)N(c2cccc(F)c2)N3)c1 | · | · | · | 2.2µM | · | ·
CCc1c(-c2ccccc2)ncn1Cc1cccc(-c2ccccc2)c1 | ? | – | – | ? | · | –
CCOc1ccc(/C(O)=C2\C(=O)C(=O)N(c3nccs3)C2c2ccc(C)cc2)cc1 (centres undefined) | · | · | · | 6.3µM | · | ·
CCc1ccc(-c2nc(-c3nc(-c4ccc(C)cc4C)cs3)sc2C)cc1 | · | · | · | – | · | ·
CS(=O)(=O)Cc1cccc(C(=O)NCC(O)c2cccc(Cl)c2)c1 (centres undefined) | · | · | · | – | · | ·
O=C(NC1(O)C(=O)c2ccccc2C1=O)c1ccc(C(F)(F)F)cc1 | ? | 35µM | – | ? | 16µM | –
O=C(Nc1nccs1)c1cc(-c2ccco2)nc2ccccc12 | – | – | – | 44.7µM | – | –
O=C(Nc1cccc(C(F)(F)F)c1)c1cc(-c2ccc[nH]2)n[nH]1 | · | · | · | 16µM | · | ·
O=C1c2ccccc2S(=O)(=O)c2cc(N3CCC(C(=O)N4CCCCC4)CC3)ccc21 | – | – | 25µM | – | ? | 79µM
O=C(COc1ccc(Br)cc1)NC(=S)Nc1ccccc1N1CCOCC1 | – | – | – | ? | – | –
Cc1oc(-c2cccs2)nc1C(=O)NC(C)COCC(F)(F)F (centres undefined) | · | · | · | – | · | ·
Cc1noc(/C=C/c2ccc(-c3ccccc3Cl)o2)c1[N+](=O)[O-] | – | – | 100µM | · | ? | –
CCCSc1ccccc1C(=O)Nc1cccc(C)c1C | · | · | · | 25.1µM | · | ·
Cc1ccc(NS(=O)(=O)c2ccc(Cl)c(NC(=S)NC(=O)C3CCCCC3)c2)cc1Cl | – | – | – | 13µM | – | –
SMILES | EPAC2 antagonist | EPAC1 antag | EPAC2 agonist | ALOX12 inh | USP1 inh | EPAC1 ag
Cc1sc(/N=C/c2ccc(Br)cc2)c(C#N)c1C | · | · | · | 18µM | · | ·
NNc1cccc2ncccc12 | · | · | · | 3.55µM | · | ·
O=C(c1cc2cc([N+](=O)[O-])ccc2oc1=O)N(Cc1ccccc1)c1ccccc1 | · | · | · | – | · | ·
CCOc1ccc(N(Cc2nnc3n2CCCCC3)C(=O)Nc2ccccc2C)cc1 | · | · | · | – | · | ·
Cc1[nH]c2ccc(C(=O)OC(C)C(=O)N(C)c3ccccc3)cc2c1C (centres undefined) | – | – | – | · | – | 28µM
COc1ccc(C2/C(=C(\O)c3ccc(C)cc3)C(=O)C(=O)N2CCCO)cc1 (centres undefined) | · | · | · | 0.56µM | · | ·
O=C1/C(=C/C=C/c2ccccc2)Oc2c1ccc(O)c2CN1CCN(CCO)CC1 | – | – | ? | ? | ? | ?
Cc1ccc(C)c(C(=O)N2CCC3(CC2)NC(=O)N(c2cccc(F)c2)N3)c1 | · | · | · | 2.2µM | · | ·
COCCNC(=O)Cc1nc(-c2cccs2)oc1C | · | · | · | – | · | ·
S=c1nc[nH]c2c1sc1nc(-c3ccccc3)c3c(c12)CCCC3 | – | – | – | 45µM | – | –
N#Cc1cccc(C(=O)NC(c2cccs2)C2CCCC2)c1 (centres undefined) | · | · | · | – | · | ·
COC(=O)c1ccc(C2/C(=C(/O)c3ccc(OC)cc3)C(=O)C(=O)N2Cc2ccco2)cc1 (centres undefined) | – | – | – | ? | – | –
COc1cc(OC)c(CC2C(=O)Nc3cc(Cl)ccc32)c(OC)c1 (centres undefined) | · | · | · | 18µM | · | ·
COc1ccccc1Cc1c(-c2ccccc2)nc2c3ccccc3ccn12 | · | · | · | – | · | ·
CN(C)/C=C/C(=O)c1ccc2noc(-c3cccc(F)c3)c2c1 | – | – | – | ? | ? | –
Cc1ccccc1Nc1nc(-c2sc(NC(=O)c3ccco3)nc2C)cs1 | – | – | – | 7.9µM | – | –
C(=N\c1ncnc2sccc12)/NOCc1ccccc1 | – | – | – | – | – | –
COc1cc(/C=N/n2c(-c3ccccc3)n[nH]c2=S)ccc1O | – | – | – | ? | – | –
Cc1nc([C@@H]2CN(S(=O)(=O)C(C)C)C[C@H]2C(N)=O)n[nH]1 | · | · | · | 50.1µM | · | ·
CCOC(=O)c1c(S(=O)(=O)N2CCCC2)nn(CC)c1C | · | · | · | 12.6µM | · | ·
Cc1ccc(N/N=C/c2ccc(Cl)c(Cl)c2)cc1 | · | · | · | 15.8µM | · | ·

Bioassay records as filed in PubChem BioAssay.
